# Measured values published in PubChem BioAssay AID624297 (National Center for Advancing Translational Sciences (NCATS), 2012).
# Values joined by “and” are separate entries in the source; they are usually repeats but may differ in a detail not shown here. Equal entries are not always repeated. The whole screen tested about 340,000 compounds, of which about 6,200 (1.8%) were called active. Not shown: some 10% with an inconclusive outcome. Calls come from the whole dose curve; as a rule, active = well fitted activation curve with a large enough effect; inconclusive = small, poorly fitted or top-dose-only effect; inactive = no such curve, though single readings can be large or run the other way. The list comes from a sample in which actives are over-represented; it also holds similar structures and randomly drawn compounds. Where a structure was tested more than once in an assay, its records may differ in their call.
# Experiment: A quantitative high throughput screen for small molecules that induce DNA re-replication in SW480 colon adenocarcinoma cells. For re-replication activation: % of control where 0% means no effect. Note: nearly all actives have a fitted effect of over 55% in size.
# Details: Hoechst DNA content imaging, 48 h; series mostly up to 46.1 µM; re-replication activation: at the top concentration
# How it was run: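 Per well, 250 cells were exposed to pinned compound for 48 hr. Nuclear DNA was visualised with Hoechst (40 min, 37 C) and total object intensity recorded by fluorescence scanning.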
# Potency is the fitted concentration of half-maximal effect.
Structure (SMILES),re-replication activation,Potency
O=C(CN1C(=O)NC2(CCCC2)C1=O)OCCOc1ccc(F)cc1,-58.9% (inactive),–
CCN(CC)S(=O)(=O)c1ccc(N2CCOCC2)c(NC(=O)c2ccc(=O)n(C)n2)c1,-15.4% (inactive),–
CCOC(=O)C1=C(C)Nc2nc3ccccc3n2C1c1cccs1 (stereo not drawn),-4.46% (inactive),–
Cc1ccc2nc(-c3cccnc3)c(NC3CCCC3)n2c1,-5.41% (inactive),–
COc1cccc(C(=O)Nc2ccc(N3CCN(C(=O)c4ccco4)CC3)cc2)c1,–,18.4 µM (active)
Cc1cc(=O)oc2cc(OCC3CC(c4ccccc4Cl)=NO3)ccc12 (stereo not drawn),–,3.66 µM (active)
COc1cc(/C=C2/SC(=S)N(Cc3ccccc3)C2=O)cc(OC)c1O,-77.2% (inactive),–
Cc1cc(C(=O)Nc2c(C)n(C)n(-c3ccccc3)c2=O)cs1,-10.3% (inactive),–
CN(C)c1ccc(CSc2ccccc2)cc1,-9.06% (inactive),–
O=C(CNC(=O)c1ccco1)NNC(=O)c1ccc(Br)cc1,-7.84% (inactive),–
Cc1cc(OCCCC(=O)Nc2cc(S(=O)(=O)N3CCOCC3)ccc2N2CCOCC2)ccc1Cl,-0.175% (inactive),–
COC(=O)Cc1csc(/N=C/c2c(O)n(-c3cccc(C(F)(F)F)c3)c(=O)c3ccccc23)n1,–,inactive and 11.6 µM (active)
N#Cc1c(C(F)(F)F)cc(-c2cccs2)nc1N1CCCCC1,0.724% (inactive),–
Cc1cccc(C)c1NC(=O)C(c1ccccc1)N1CC(=O)Nc2ccccc21 (stereo not drawn),0.667% (inactive),–
O=C(CCc1nc2ccccc2c(=O)[nH]1)OCC(=O)c1cccc(Cl)c1,6.23% (inactive),–
COC(=O)c1ccc(N2CCOCC2)c(NC(=O)c2ccc3c(c2)OCCO3)c1,2.41% (inactive),–
CCN(CC)c1ccc(C(=O)N/N=C/c2ccc(N3CCOCC3)cc2)cc1,–,18.4 µM (active)
CC(C)(C)OC(=O)C1=C(CO)CS[C@@H]2[C@H](NC(=O)Cc3ccccc3)C(=O)N12,-42.1% (inactive),–
Cc1cc([N+](=O)[O-])ccc1NS(=O)(=O)c1ccccc1,25.1% (inactive),–
Nc1nonc1-n1nnc(C(=O)N/N=C/c2ccccc2O)c1CN1CCCC1,-5.57% (inactive),–
O=C(Cc1ccc(Cl)cc1)NC(=S)Nc1ccccc1O,2.2% (inactive),–
O=C(C(=O)N1CCc2ccccc2C1)N1CCc2ccccc2C1,-3.4% (inactive),–
Cc1cc(C)nc(N/N=C/c2ccncc2)n1,-5.1% (inactive),–
COc1ccc(C(CCN(Cc2ccc(OC)c(OC)c2)C(=O)CCl)c2ccccc2)cc1 (stereo not drawn),–,23.1 µM (active)

Structure (SMILES),re-replication activation,Potency
Cc1cccc(Nc2nc(-c3ccccc3)cs2)n1,-2.99% (inactive),–
CCOC(=O)C1=C(c2ccccc2)NC(=S)NC1c1ccc(Cl)cc1 (stereo not drawn),-90.1% (inactive),–
COC(=O)Cc1c(O)ccn(Cc2cccc(C(F)(F)F)c2)c1=O,0.872% (inactive),–
Nc1nonc1-n1nnc(C(=O)N/N=C/c2cc(Br)ccc2O)c1CSC1=NCCS1,–,13 µM (active)
O=C(Nc1cccc2ncccc12)c1ccc(-c2ccc(Cl)cc2Cl)o1,0.657% (inactive),–
CCOc1ccc(CCNC(=O)COC(=O)C2CCN(S(=O)(=O)c3ccccc3)CC2)cc1OCC,-32.9% (inactive),–
Cc1ccc(S(=O)(=O)NC2CCCCCC2)cc1,1.2% (inactive),–
Cc1ccc(S(=O)(=O)Nc2nc(C)cc(N/N=C/c3ccc(O)cc3)n2)cc1,-6.5% (inactive),–
C=C1c2cccc(OC)c2O[C@H](C(=O)OCC)[C@@H]1CCCCCC,–,20.6 µM (active)
COc1ccc(CCNC(=O)Cn2c(=O)n(CC3CCCO3)c(=O)c3ccccc32)cc1OC (stereo not drawn),4.93% (inactive),–
CCOC(=O)C1(CCOc2ccccc2)CCN(Cc2cc(OC)c(O)cc2Cl)CC1,0.743% (inactive),–
CCN1C[C@@H]2[C@@H]3C(=O)N(Cc4ccccc4)C(=O)[C@@H]3[C@](C)(C1=O)N2C(=O)c1ccc(C(C)(C)C)cc1,-7.2% (inactive),–
Cc1ccc(C(=O)CNc2ccc(F)cc2)cc1,5.96% (inactive),–
Cc1[nH]n(-c2ccc([N+](=O)[O-])cc2)c(=O)c1C=NCCN1CCN(C(=O)c2ccccc2F)CC1,-4.88% (inactive),–
O=C(OCCOc1ccccc1F)c1cc(S(=O)(=O)N2CCOCC2)ccc1F,-0.079% (inactive),–
CCN(c1ccccc1)S(=O)(=O)c1ccc(C(=O)Nc2ccccc2OC)cc1,9.42% (inactive),–
N#Cc1c(-c2ccc(F)cc2)cc(C2CC2)nc1SCC(=O)c1cccs1,–,11.6 µM (active)
O=C(CN1C(=O)c2ccc([N+](=O)[O-])cc2C1=O)Nc1nnc(C2CC2)s1,-0.538% (inactive),–
CC[C@]12c3[nH]c4cc(CCC(=O)N(C)C)ccc4c3CCN1C(=O)[C@@H](CC(=O)NCCCN(C)C)C[C@@H]2C(=O)N1CCN(C(=O)c2ccco2)CC1,20.5% (inactive),–
O=C(Nc1ccc(NC(=O)c2ccco2)c(Cl)c1)c1cccc([N+](=O)[O-])c1,–,0.651 µM (active)
CNN/C(N=Cc1ccc([N+](=O)[O-])s1)=N\S(=O)(=O)c1cc(C)c(Cl)cc1SCc1ccccc1,8.71% (inactive),–
C#CCNC(=O)C1=C[C@@H](c2ccccc2)[C@H](CCCO)[C@@H](OCC)O1,–,23.1 µM (active)
O=C(CSc1cccc[n+]1[O-])c1ccc(Cl)cc1,9.54% (inactive),–
O=[N+]([O-])c1ccccc1NCc1ccc(Cl)cc1,1.16% (inactive),–
